# Laboratory results from PubChem BioAssay (NCATS).
# Inconclusive results are not listed. A call without a number means that no potency is given here. Values without a mark were called inactive. The source made the active and inactive calls. Unless noted, calls come from the whole dose curve; as a rule, active = well fitted curve in the direction sought with a large enough effect; inconclusive = small, poorly fitted or top-dose-only effect, or another doubt; inactive = no such curve, though single readings can be large; an effect the other way counts as inactive or inconclusive.
# Legend:
# [1] = qHTS Assay for Identification of Small Molecule Antagonists for Thrombopoietin (TPO) Signaling Pathway (AID 918); settings: TPO-dependent cell signaling reporter, antagonist mode; note: potency is the fitted concentration of half-maximal effect; nearly all actives have a fitted effect of over 60% in size
# In short: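 Murine Ba/F3 cells stably expressing human TPO receptor and a Glycoprotein IIb promoter–luciferase reporter were IL-3-starved overnight, treated with compounds plus TPO (26 pM final, its EC50) for 24 hrs at 37 C, then read by luminescence.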
# [2] = qHTS Assay for Identification of Small Molecule Agonists for Hypoxia Response Element Signaling Pathway (AID 914; active = well fitted activation curve with a large enough effect in the signal ratio, with a control signal flat, not every such curve was filed as active; the % refers to the signal ratio; note: potency is the fitted concentration of half-maximal effect); settings: ME-180 (cervical carcinoma) HRE-bla reporter, beta-lactamase ratio, CoCl2, 17 h; activation: stronger effect = higher value
# In short: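 Reporter activity (beta-lactamase, CCF4 460nm/530nm ratio) in HRE-bla ME-180 cells is recorded after 17 h compound exposure with EC50 CoCl2 at 37 degrees Celsius. AC50 values come from titration data.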
# [3] = target: Cytochrome P450 2C9 (Homo sapiens) (UniProt P11712); test: qHTS Assay for Inhibitors and Substrates of Cytochrome P450 2C9 (AID 883); settings: recombinant CYP2C9, luciferin-H luminescence, 60 min; series mostly up to 11.4 µM; note: nearly all actives have a fitted effect of over 60% in size; note: potency is the fitted concentration of half-maximal effect
# Cytochrome P450 2C9 (Homo sapiens), sequence (P11712 whole entry, looked up): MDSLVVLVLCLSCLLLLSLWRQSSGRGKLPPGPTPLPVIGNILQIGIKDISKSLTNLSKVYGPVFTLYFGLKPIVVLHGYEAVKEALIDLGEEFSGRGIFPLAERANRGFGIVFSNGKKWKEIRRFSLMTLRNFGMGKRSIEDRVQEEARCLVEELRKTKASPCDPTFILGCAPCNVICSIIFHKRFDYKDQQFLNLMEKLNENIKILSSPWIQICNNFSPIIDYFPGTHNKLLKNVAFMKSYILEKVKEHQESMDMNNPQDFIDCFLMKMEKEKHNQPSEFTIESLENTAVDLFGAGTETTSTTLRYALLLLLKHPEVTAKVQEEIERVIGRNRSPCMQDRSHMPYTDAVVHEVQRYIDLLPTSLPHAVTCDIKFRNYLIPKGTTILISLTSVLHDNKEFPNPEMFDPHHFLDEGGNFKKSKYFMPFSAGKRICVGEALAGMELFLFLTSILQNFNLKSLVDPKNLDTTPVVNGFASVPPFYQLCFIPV
# In short: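 10nM CYP2C9 + 100uM Luciferin-H (=KM), 25mM KPO4; cpd 10 min 37C; NADPH regen, 60 min 37C; stop/detect with P450 Glo-Buffer 20 min; luminescence. Norm. to 57uM sulphaphenazole as full inhibition.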
# [4] = target: ATP-dependent 6-phosphofructokinase (Trypanosoma brucei brucei) (UniProt O15648); test: qHTS Assay to Find Inhibitors of T. brucei phosphofructokinase: hit validation (AID 492961); settings: T. brucei PFK, ADP-Glo luminescence; series mostly up to 51.4 µM
# ATP-dependent 6-phosphofructokinase (Trypanosoma brucei brucei), sequence (O15648 whole entry, looked up): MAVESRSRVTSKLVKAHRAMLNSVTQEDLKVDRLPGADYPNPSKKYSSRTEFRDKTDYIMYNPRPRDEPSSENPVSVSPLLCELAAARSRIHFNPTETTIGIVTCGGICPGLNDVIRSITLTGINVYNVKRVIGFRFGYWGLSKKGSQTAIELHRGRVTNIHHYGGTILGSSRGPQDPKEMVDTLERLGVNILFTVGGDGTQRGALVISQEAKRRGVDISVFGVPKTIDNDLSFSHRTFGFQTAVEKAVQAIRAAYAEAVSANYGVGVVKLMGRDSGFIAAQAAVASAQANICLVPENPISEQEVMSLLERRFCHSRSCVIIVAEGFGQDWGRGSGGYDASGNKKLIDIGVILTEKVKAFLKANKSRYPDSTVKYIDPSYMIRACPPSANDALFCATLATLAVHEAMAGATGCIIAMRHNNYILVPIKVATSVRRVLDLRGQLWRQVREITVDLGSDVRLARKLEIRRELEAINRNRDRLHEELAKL
# In short: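 Luminescence from ADP-Glo reports ADP generated as T. brucei PFK (1.25 nM) phosphorylates 0.5 mM fructose-6-phosphate using 0.1 mM ATP. Reactions ran 45 min at room temperature, pH 8.0.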
# [5] = target: Luciferin 4-monooxygenase (Photinus pyralis) (UniProt P08659); test: Biochemical firefly luciferase enzyme assay for NPC (AID 624030);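 note: purified P. pyralis luciferase at 10 nM with luciferin and ATP substrate; nearly all actives have a fitted effect of over 70% in size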; settings: purified P. pyralis luciferase, luminescence, 5 min; series mostly up to 58.6 µM
# Luciferin 4-monooxygenase (Photinus pyralis), sequence (P08659 whole entry, looked up): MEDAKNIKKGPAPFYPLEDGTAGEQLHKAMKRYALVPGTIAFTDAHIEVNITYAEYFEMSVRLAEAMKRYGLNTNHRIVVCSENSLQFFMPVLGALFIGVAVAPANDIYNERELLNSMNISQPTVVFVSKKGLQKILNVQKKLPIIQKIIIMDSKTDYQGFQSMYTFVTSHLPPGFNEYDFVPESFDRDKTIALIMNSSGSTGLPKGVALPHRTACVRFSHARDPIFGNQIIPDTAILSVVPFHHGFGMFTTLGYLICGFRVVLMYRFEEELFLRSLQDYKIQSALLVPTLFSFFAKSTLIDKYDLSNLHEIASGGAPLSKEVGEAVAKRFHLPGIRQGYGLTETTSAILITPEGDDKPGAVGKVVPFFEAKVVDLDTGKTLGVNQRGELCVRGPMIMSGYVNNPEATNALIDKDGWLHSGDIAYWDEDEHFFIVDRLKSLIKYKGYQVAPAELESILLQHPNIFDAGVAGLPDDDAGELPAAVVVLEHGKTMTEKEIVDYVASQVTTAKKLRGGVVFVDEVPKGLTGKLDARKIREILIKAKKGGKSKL
# In short: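 Purified P. pyralis luciferase at 10 nM in 50 mM Tris Acetate (final), luminescence read within 5 minutes of enzyme addition to compounds. Activity normalised to PTC124 versus DMSO; concentration-response curves classed by r2, magnitude and activity.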
# [6] = S16 Schwann cell viability assay (CellTiter-Glo assay) (AID 624031); settings: S16 rat Schwann cells viability, 24 h; series mostly up to 57.5 µM;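 note: cellular ATP luminescence as a viability measure; nearly all actives have a fitted effect of over 70% in size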
# In short: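 Native S16 Schwann cells (rat), serum-containing medium, overnight attachment then 24 h drug exposure at 37 °C/5% CO2. CellTiter-Glo ATP signal; normalized to cell-free and vehicle wells.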
# [7] = S16 Schwann cell PMP22 intronic element firefly luciferase assay (AID 624032); settings: S16 rat Schwann cells, PMP22 element FLuc, 24 h; series mostly up to 57.5 µM; note: nearly all actives have a fitted effect of over 30% in size; note: potency is the fitted concentration of half-maximal effect
# In short: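 Rat S16 Schwann cells stably carrying firefly luciferase driven by a PMP22 intronic element, in 10% FBS, treated 24 h at 37 C. ONE-Glo luminescence normalized to PTC124 control and DMSO (0%); curves classed by r2, magnitude and activity.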
# [8] = qHTS profiling for inhibitors of Plasmodium falciparum proliferation (AID 504749); note: potency is the fitted concentration of half-maximal effect; for all read-outs here: nearly all actives have a fitted effect of over 60% in size; settings: P. falciparum in erythrocytes, SYBR Green DNA, 72 h; for activity, negative = inhibition: at 28.7 µM (top of the series)
# In short: (§1)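 Readout was DNA-dye fluorescence from lysed cultures, ex 485/em 535 nm. Parasitized red cells had grown 72 h with compound; data scaled between 0.29 uM artemisinin and DMSO wells and corrected using vehicle-only plates.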
# 7G8 = test: as above; settings: P. falciparum in erythrocytes, SYBR Green DNA, 72 h; series mostly up to 28.7 µM
# In short: as §1
# AS120 = test: as above; settings: P. falciparum in erythrocytes, SYBR Green DNA, 72 h; series mostly up to 28.7 µM
# In short: as §1
# ATS189 = test: as above; settings: P. falciparum in erythrocytes, SYBR Green DNA, 72 h; series mostly up to 28.7 µM
# In short: as §1
# CP192 = test: as above; settings: P. falciparum in erythrocytes, SYBR Green DNA, 72 h; series mostly up to 28.7 µM
# In short: as §1
# CP203 = test: as above; settings: P. falciparum in erythrocytes, SYBR Green DNA, 72 h; series mostly up to 28.7 µM
# In short: as §1
# CP335 = test: as above; settings: P. falciparum in erythrocytes, SYBR Green DNA, 72 h; series mostly up to 28.7 µM
# In short: as §1
# DFO2036 = test: as above; settings: P. falciparum in erythrocytes, SYBR Green DNA, 72 h; series mostly up to 28.7 µM
# In short: as §1
# Dd2 = test: as above; settings: P. falciparum in erythrocytes, SYBR Green DNA, 72 h; series mostly up to 28.7 µM
# In short: as §1
# ICS = test: as above; settings: P. falciparum in erythrocytes, SYBR Green DNA, 72 h; series mostly up to 28.7 µM
# In short: as §1
# TAB165 = test: as above; settings: P. falciparum in erythrocytes, SYBR Green DNA, 72 h; series mostly up to 28.7 µM
# In short: as §1
# W2 = test: as above; settings: P. falciparum in erythrocytes, SYBR Green DNA, 72 h; series mostly up to 28.7 µM
# In short: as §1
# [9] = target: Cytochrome P450 3A4 (Homo sapiens) (UniProt P08684); test: qHTS Assay for Inhibitors and Substrates of Cytochrome P450 3A4 (AID 884); settings: recombinant CYP3A4, Luciferin-PPXE luminescence; series mostly up to 57.1 µM; note: nearly all actives have a fitted effect of over 50% in size; note: potency is the fitted concentration of half-maximal effect
# Cytochrome P450 3A4 (Homo sapiens), sequence (P08684 whole entry, looked up): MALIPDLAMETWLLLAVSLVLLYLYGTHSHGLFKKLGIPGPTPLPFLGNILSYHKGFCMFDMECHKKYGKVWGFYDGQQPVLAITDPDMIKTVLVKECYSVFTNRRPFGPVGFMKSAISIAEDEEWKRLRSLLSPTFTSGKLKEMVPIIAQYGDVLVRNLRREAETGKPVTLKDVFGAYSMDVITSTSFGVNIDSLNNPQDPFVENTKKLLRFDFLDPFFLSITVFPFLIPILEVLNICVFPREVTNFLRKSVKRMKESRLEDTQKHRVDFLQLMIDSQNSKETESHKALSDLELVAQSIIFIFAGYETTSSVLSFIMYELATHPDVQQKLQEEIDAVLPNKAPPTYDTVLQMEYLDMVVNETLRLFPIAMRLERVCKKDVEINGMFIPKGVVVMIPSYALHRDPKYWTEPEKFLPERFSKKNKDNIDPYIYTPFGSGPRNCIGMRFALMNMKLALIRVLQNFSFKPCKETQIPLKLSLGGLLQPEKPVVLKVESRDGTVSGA
# In short: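 20 nM human CYP3A4 with 25 uM Luciferin-PPXE (at KM) in 200 mM KPO4, preincubated 10 min with compound; NADPH regeneration started a 60 min RT reaction. Luciferin detected by luminescence, normalized to 57 uM ketoconazole as full inhibition.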
smiles,measurement,setting,value
CSC(N)=NCCC[C@@H](N)C(=O)O,Potency,[1],3.16 µM (active)
Cc1c(NC(=O)Nc2c(Cl)cccc2Cl)c(=O)n(-c2ccccc2)n1C,activation,[2],-3.31%
Cc1cccc(C)c1OC[C@@H](N)C(C)C,activation,[2],-2.64%
CC(=O)OCC(=O)[C@@]1(O)CC[C@@H]2[C@@H]3CCC4=CC(=O)CC[C@@]4(C)[C@H]3C(=O)C[C@]21C,Potency,[3],inactive
NC(N)=NCCSSCCN=C(N)N,Potency,[3],inactive
C[C@@H]1C[C@H]2[C@H]3C[C@@H](F)C4=CC(=O)C=C[C@]4(C)[C@@]3(Cl)[C@@H](O)C[C@@]2(C)[C@@H]1C(=O)COC(=O)C(C)(C)C,outcome,[4],inactive
same,outcome,[5],inactive
same,Potency,[6],inactive
same,Potency,[7],inactive
same,"activity, negative = inhibition",[8]; parasite line A,0.272%
same,"activity, negative = inhibition",[8]; parasite line B,-10.2%
same,Potency,7G8,4.47 µM (active)
same,Potency,AS120,inactive
same,Potency,ATS189,inactive
same,Potency,CP192,inactive
same,Potency,CP203,inactive
same,Potency,CP335,12 µM (active)
same,Potency,DFO2036,inactive
same,Potency,Dd2,12.6 µM (active)
same,Potency,ICS,6.31 µM (active)
same,Potency,TAB165,inactive
same,Potency,W2,10.7 µM (active)
CCCCCCCCCCCCC/C=C\[C@H](O)[C@H](N)CO,Potency,[3],inactive
N[C@H](CS(=O)O)C(=O)O,Potency,[3],inactive
O=C(Nc1ccccc1)N1CCC2(CC1)CCN(C(=O)c1ccco1)CC2,Potency,[9],inactive
C=C[C@H]1CN2CC[C@@H]1C[C@H]2[C@@H](O)c1ccnc2ccc(OC)cc12,outcome,[3],inactive
CCn1cc(C(=O)O)c(=O)c2ccc(Cc3ccccc3)nc21,Potency,[3],inactive
O=C(O)[C@H]1C[C@H](C(=O)O)N1,Potency,[3],inactive
N[C@@H](C(=O)O)[C@H](O)C(=O)O,Potency,[3],inactive
CC(C)[C@H]1C(=O)C(C(N)=O)=C(O)[C@]2(O)C(=O)C3=C(O)c4c(O)ccc(N(C)C)c4C[C@H]3C[C@@H]12,Potency,[1],2.51 µM (active)
C[C@H]1C[C@@H]2[C@H]3CCC4=CC(=O)C=C[C@@]4(C)[C@@]3(Cl)[C@@H](O)C[C@]2(C)[C@]1(OC(=O)c1ccco1)C(=O)CCl,outcome,[4],inactive
same,outcome,[5],inactive
same,Potency,[6],inactive
same,Potency,[7],inactive
same,Potency,[8]; parasite line B,3.16 µM (active)
same,Potency,7G8,1.78 µM (active)
same,Potency,AS120,3.55 µM (active)
same,Potency,CP203,5.73 µM (active)
same,Potency,CP335,5.73 µM (active)
same,Potency,DFO2036,4.47 µM (active)
same,Potency,Dd2,3.55 µM (active)
same,Potency,ICS,3.55 µM (active)
same,Potency,TAB165,3.55 µM (active)
same,Potency,W2,3.61 µM (active)
CO/N=C(\C(=O)N[C@@H]1C(=O)N2C(C(=O)[O-])=C(C[N+]3(C)CCCC3)CS[C@@H]12)c1csc(N)n1,outcome,[4],inactive
same,outcome,[5],inactive
same,Potency,[6],inactive
same,Potency,[7],inactive
same,"activity, negative = inhibition",[8]; parasite line A,2.78%
same,"activity, negative = inhibition",[8]; parasite line B,10.9%
same,Potency,7G8,inactive
same,Potency,AS120,inactive
same,Potency,ATS189,inactive
same,Potency,CP192,inactive
same,Potency,CP203,inactive
same,Potency,CP335,inactive
same,Potency,DFO2036,inactive
same,Potency,Dd2,inactive
same,Potency,ICS,inactive
same,Potency,TAB165,inactive
same,Potency,W2,inactive
c1cc(CSSCc2ccncc2)ccn1,Potency,[3],1.58 µM (active)
same,Potency,[9],2.51 µM (active)
O=C(O)CCC/C=C\C[C@H]1[C@@H](/C=C\[C@@H](O)C2Cc3ccccc3C2)[C@H](F)C[C@H]1O,Potency,[3],inactive
Nc1c2c(nc3ccccc13)CCC[C@H]2O,Potency,[3],inactive
COc1cc2nc(N3CCN(C(=O)OCc4ccccc4)[C@H](C(=O)NC(C)(C)C)C3)nc(N)c2cc1OC,Potency,[9],3.98 µM (active)
same,Potency,[1],12.6 µM (active)
OC[C@@H]1O[C@@H](n2cnc3c(NC4CCCCC4)ncnc32)[C@@H](O)[C@H]1O,activation,[2],-22.9%
CCNc1ncc2nc(-c3ccccc3)c(=O)n(C3CC3)c2n1,Potency,[2],2.51 µM (active)
Cc1cn([C@H]2C=C[C@H](CO)O2)c(=O)[nH]c1=O,Potency,[3],inactive
C[C@@]12C(=O)OC(=O)[C@@]1(C)[C@H]1CC[C@@H]2O1,Potency,[3],inactive
same,Potency,[1],3.16 µM (active)
O=S(=O)(NCCNC/C=C\c1ccc(Br)cc1)c1cccc2cnccc12,Potency,[1],10 µM (active)
C=C(NC(=O)C(=C)NC(=O)c1csc(C2=N[C@@H]3c4csc(n4)[C@@H]4NC(=O)c5csc(n5)[C@@H]([C@](C)(O)[C@H](C)O)NC(=O)[C@@H]5CSC(=N5)/C(=C/C)NC(=O)[C@@H]([C@H](C)O)NC(=O)c5csc(n5)[C@]3(CC2)NC(=O)[C@@H](C)NC(=O)C(=C)NC(=O)[C@@H](C)NC(=O)[C@@H]([C@@H](C)CC)N[C@H]2C=Cc3c([C@H](C)O)cc(nc3[C@@H]2O)C(=O)O[C@H]4C)n1)C(N)=O,outcome,[4],inactive
same,outcome,[5],inactive
same,Potency,[6],inactive
same,Potency,[7],8.7 µM (active)
same,Potency,7G8,3.16 µM (active)
same,Potency,ATS189,inactive
same,Potency,CP192,inactive
same,Potency,CP335,2.28 µM (active)
same,Potency,Dd2,1.12 µM (active)
same,Potency,ICS,3.16 µM (active)
same,Potency,TAB165,2.82 µM (active)
same,Potency,W2,1.61 µM (active)
CC[C@H](C)[C@@H]1O[C@]2(CC[C@@H]1C)C[C@H]1C[C@H](CC=C(C)[C@@H](O[C@H]3C[C@H](OC)[C@H](O[C@H]4C[C@H](OC)[C@H](O)[C@H](C)O4)[C@H](C)O3)[C@@H](C)C=CC=C3CO[C@@H]4[C@@H](O)C(C)=C[C@H](C(=O)O1)[C@@]34O)O2,Potency,[1],12.6 µM (active)
Cc1c2cnccc2c(C)c2c1c1ccccc1n2CCOC(=O)c1ccccc1,Potency,[9],0.631 µM (active)
COC(=O)[C@@H]1[C@H]2C[C@H]3c4[nH]c5cc(OC)ccc5c4CCN3C[C@@H]2C[C@@H](OC(=O)c2cc(OC)c(OC)c(OC)c2)[C@@H]1OC,Potency,[3],inactive
CCN(CC)[C@@H](C)C(=O)N1c2ccccc2Sc2ccccc21,Potency,[3],inactive
C=CCN1CCc2c(cc(O)c(O)c2Cl)[C@H](c2ccccc2)C1,Potency,[9],inactive
CCCCCCCCCCCCCCCC(=O)NC[C@@H](COP(=O)([O-])OCC[N+](C)(C)C)OCC,Potency,[3],inactive
CC(C)(C)[C@@]1(O)CCN2C[C@@H]3c4ccccc4CCc4cccc(c43)[C@@H]2C1,Potency,[3],1.58 µM (active)
same,Potency,[1],12.6 µM (active)
COC(=O)[C@](C)(N)Cc1ccc(O)cc1,Potency,[9],inactive
C[C@@H](COc1ccc(/C=C\c2ccccc2)cc1)[N+](C)(C)C,Potency,[3],inactive
C[C@@H](CN1CCC(Cc2ccccc2)CC1)[C@H](O)c1ccc(O)cc1,Potency,[9],inactive
O=[N+]([O-])c1ccc(CSc2ncnc3c2ncn3[C@@H]2O[C@@H](CO)[C@@H](O)[C@H]2O)cc1,Potency,[9],inactive
O=c1c(CCc2ccccc2)nc2cnc(Oc3ccccc3)nc2n1C[C@H]1CCCO1,activation,[2],-12.6%
c1ccc2nc(CC[C@@H]3CCCCN3)ccc2c1,activation,[2],-14.2%
O[C@H](CN1CCN(c2cccc(Cl)c2)CC1)C(c1ccccc1)c1ccccc1,Potency,[9],inactive
